# Results as given in paper PMC7862700, “An all-to-all approach to the identification of sequence-specific readers for epigenetic DNA modifications on cytosine”.
# Experiments:
# Test in all cases: DAPPL (digital affinity profiling via proximity ligation, sequencing); 10 mM Tris-HCl pH 7.5, 50 mM NaCl, 1 mM DTT, 4% glycerol, room temperature, 30 min; GST-TFs on glutathione beads, 16-mer random dsDNA library, 0.1% formaldehyde crosslink after washing; high values mean tight binding
# FEV = molecular target: T1, FEV (Homo sapiens, UniProt Q99581 1-238); conditions: protein: recombinant; tags: N-terminal GST; dsDNA, one strand shown
# T1 sequence: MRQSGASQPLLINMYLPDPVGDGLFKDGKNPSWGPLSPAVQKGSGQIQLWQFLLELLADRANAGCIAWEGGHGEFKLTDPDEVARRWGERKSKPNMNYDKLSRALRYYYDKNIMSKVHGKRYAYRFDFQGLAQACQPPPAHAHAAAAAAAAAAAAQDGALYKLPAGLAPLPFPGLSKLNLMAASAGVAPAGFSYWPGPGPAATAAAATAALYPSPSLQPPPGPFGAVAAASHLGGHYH
# Procedure, shortened: (§1)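 Each value of binding signal is a hexamer's read frequency for a factor divided by the same hexamer's frequency in the tag-only sample. Barcoded, bead-captured GST fusions of human transcription factors made in yeast were pooled with that sample and incubated with 200 nmole of a random double-stranded 16-mer DNA library in Tris/NaCl/DTT/glycerol buffer at room temperature for 30 min. Washing, 0.1% formaldehyde crosslinking, proximity ligation, PCR and Illumina NextSeq500 sequencing followed.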
# ETV5 = ETV5 (Homo sapiens, UniProt P41161 1-510); conditions: protein: recombinant; tags: N-terminal GST; dsDNA, one strand shown
# Procedure, shortened: as §1
# HSF1 = HSF1 (Homo sapiens, UniProt Q00613 1-529); conditions: protein: recombinant; tags: N-terminal GST; chain copies: 3; dsDNA, one strand shown
# Procedure, shortened: as §1
# SPIC = molecular target: T2, SPIC (Homo sapiens, UniProt Q8N5J4 1-248); conditions: protein: recombinant; tags: N-terminal GST; dsDNA, one strand shown
# T2 sequence: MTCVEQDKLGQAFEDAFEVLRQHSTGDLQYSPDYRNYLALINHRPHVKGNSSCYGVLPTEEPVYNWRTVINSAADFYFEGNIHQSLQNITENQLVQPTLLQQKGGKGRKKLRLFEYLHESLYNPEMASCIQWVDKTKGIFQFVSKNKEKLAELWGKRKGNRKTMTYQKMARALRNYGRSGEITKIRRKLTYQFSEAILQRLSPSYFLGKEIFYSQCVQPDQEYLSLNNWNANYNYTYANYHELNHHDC
# Procedure, shortened: as §1
# ELF4 = ELF4 (Homo sapiens, UniProt Q99607 1-663); conditions: protein: recombinant; tags: N-terminal GST; dsDNA, one strand shown
# Procedure, shortened: as §1
# ELK4 = molecular target: T3, ELK4 (Homo sapiens, UniProt P28324-2 1-405); conditions: protein: recombinant; tags: N-terminal GST; dsDNA, one strand shown
# T3 sequence: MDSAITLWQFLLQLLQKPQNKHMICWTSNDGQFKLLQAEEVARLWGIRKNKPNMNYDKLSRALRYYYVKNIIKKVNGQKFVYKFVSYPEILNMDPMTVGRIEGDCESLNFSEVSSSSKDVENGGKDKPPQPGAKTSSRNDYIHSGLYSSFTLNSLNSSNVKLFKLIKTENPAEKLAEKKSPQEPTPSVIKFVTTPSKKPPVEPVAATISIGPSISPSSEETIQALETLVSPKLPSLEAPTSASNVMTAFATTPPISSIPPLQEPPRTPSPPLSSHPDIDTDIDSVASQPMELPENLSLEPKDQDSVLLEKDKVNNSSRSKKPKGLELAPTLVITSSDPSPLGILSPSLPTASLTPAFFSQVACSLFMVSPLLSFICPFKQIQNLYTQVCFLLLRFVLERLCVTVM
# Procedure, shortened: as §1
# ETV2 = molecular target: T4, ETV2 (Homo sapiens, UniProt O00321 1-342); conditions: protein: recombinant; tags: N-terminal GST; dsDNA, one strand shown
# T4 sequence: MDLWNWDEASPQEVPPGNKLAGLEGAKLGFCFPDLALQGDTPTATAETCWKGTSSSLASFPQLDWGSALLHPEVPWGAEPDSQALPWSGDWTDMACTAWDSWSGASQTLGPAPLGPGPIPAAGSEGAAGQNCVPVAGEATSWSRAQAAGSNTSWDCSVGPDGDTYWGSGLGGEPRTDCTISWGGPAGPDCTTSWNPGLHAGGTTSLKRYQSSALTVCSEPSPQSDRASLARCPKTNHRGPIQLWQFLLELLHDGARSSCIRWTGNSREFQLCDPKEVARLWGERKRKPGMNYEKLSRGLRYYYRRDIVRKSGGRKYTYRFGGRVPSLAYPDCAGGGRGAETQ
# Procedure, shortened: as §1
# ELF3 = molecular target: T5, ELF3 (Homo sapiens, UniProt P78545 1-371); conditions: protein: recombinant; tags: N-terminal GST; dsDNA, one strand shown
# T5 sequence: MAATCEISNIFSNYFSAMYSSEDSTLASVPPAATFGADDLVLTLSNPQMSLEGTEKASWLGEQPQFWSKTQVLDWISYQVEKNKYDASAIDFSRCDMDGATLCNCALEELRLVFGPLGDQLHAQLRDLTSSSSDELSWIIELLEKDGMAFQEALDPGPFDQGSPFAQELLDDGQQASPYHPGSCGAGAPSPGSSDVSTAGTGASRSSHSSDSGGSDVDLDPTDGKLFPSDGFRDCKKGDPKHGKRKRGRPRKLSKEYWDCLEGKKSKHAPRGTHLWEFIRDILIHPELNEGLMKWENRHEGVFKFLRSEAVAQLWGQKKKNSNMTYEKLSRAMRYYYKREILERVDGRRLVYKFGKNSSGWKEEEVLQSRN
# Procedure, shortened: as §1
# CRX = CRX (Homo sapiens, UniProt O43186 1-299); conditions: protein: recombinant; tags: N-terminal GST; dsDNA, one strand shown
# Procedure, shortened: as §1
# ETV1 = ETV1 (Homo sapiens, UniProt P50549 1-477); conditions: protein: recombinant; tags: N-terminal GST; dsDNA, one strand shown
# Procedure, shortened: as §1
# ERF = molecular target: T6, ERF (Homo sapiens, UniProt P50548 1-548); conditions: protein: recombinant; tags: N-terminal GST; dsDNA, one strand shown
# T6 sequence: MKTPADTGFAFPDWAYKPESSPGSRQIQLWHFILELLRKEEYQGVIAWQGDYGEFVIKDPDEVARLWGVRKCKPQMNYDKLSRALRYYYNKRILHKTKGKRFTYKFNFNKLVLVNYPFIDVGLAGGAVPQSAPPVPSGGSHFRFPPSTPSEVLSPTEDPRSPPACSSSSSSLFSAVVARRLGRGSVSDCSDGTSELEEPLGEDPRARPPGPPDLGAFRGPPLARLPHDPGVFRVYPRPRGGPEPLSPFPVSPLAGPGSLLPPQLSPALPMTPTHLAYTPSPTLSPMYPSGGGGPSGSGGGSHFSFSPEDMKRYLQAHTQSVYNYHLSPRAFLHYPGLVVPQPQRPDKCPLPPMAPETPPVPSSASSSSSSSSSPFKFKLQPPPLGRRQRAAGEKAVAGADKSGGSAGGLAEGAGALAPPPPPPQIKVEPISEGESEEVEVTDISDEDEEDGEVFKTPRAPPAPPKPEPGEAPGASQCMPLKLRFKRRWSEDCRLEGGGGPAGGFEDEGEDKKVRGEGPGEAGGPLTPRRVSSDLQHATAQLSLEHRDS
# Procedure, shortened: as §1
# ETV3L = molecular target: T7, ETV3L (Homo sapiens, UniProt Q6ZN32 1-361); conditions: protein: recombinant; tags: N-terminal GST; dsDNA, one strand shown
# T7 sequence: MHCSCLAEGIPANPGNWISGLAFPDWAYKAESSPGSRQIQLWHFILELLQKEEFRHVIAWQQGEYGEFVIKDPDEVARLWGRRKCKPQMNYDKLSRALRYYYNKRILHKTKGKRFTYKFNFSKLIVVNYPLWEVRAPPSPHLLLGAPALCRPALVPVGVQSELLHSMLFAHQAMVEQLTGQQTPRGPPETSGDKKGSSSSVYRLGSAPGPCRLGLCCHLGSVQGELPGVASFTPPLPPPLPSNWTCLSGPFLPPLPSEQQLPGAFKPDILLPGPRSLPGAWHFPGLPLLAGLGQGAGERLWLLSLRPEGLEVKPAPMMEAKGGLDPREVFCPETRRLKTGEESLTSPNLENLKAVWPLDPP
# Procedure, shortened: as §1
# ETS2 = molecular target: T8, ETS2 (Homo sapiens, UniProt P15036 1-469); conditions: protein: recombinant; tags: N-terminal GST; dsDNA, one strand shown
# T8 sequence: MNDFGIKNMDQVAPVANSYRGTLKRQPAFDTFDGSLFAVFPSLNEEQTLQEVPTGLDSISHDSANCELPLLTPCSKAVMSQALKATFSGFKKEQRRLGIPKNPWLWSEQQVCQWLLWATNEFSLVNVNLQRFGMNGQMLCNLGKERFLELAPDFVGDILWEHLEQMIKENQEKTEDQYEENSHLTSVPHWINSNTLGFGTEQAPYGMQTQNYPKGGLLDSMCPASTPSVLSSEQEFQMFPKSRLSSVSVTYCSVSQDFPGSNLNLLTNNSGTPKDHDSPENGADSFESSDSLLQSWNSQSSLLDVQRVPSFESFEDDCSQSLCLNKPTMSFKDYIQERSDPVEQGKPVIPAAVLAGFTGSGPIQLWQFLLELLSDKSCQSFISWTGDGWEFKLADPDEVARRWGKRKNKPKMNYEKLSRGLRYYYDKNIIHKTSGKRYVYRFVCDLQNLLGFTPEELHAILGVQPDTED
# Procedure, shortened: as §1
# SPDEF = molecular target: T9, SPDEF (Homo sapiens, UniProt O95238 1-335); conditions: protein: recombinant; tags: N-terminal GST; dsDNA, one strand shown
# T9 sequence: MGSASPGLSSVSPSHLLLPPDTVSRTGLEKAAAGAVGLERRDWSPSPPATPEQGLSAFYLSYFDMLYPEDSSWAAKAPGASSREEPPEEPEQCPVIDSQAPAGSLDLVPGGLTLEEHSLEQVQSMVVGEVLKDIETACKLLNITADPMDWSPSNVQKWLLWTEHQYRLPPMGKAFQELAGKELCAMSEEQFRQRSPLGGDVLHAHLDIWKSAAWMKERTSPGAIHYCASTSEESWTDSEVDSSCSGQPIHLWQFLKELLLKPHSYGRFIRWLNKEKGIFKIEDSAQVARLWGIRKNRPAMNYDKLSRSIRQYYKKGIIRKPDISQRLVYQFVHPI
# Procedure, shortened: as §1
# ETV7 = molecular target: T10, ETV7 (Homo sapiens, UniProt Q9Y603 1-341); conditions: protein: recombinant; tags: N-terminal GST; dsDNA, one strand shown
# T10 sequence: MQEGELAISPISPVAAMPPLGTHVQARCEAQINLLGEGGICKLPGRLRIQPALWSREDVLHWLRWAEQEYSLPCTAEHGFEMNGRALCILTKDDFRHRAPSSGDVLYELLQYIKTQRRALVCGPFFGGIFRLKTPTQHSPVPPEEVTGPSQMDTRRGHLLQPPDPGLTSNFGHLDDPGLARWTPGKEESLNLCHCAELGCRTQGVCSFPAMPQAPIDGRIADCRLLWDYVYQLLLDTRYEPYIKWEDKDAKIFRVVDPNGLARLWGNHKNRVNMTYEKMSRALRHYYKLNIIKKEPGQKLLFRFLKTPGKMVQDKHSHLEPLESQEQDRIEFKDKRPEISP
# Procedure, shortened: as §1
# ELF5 = molecular target: T11, ELF5 (Homo sapiens, UniProt Q9UKW6-2 1-255); conditions: protein: recombinant; tags: N-terminal GST; dsDNA, one strand shown
# T11 sequence: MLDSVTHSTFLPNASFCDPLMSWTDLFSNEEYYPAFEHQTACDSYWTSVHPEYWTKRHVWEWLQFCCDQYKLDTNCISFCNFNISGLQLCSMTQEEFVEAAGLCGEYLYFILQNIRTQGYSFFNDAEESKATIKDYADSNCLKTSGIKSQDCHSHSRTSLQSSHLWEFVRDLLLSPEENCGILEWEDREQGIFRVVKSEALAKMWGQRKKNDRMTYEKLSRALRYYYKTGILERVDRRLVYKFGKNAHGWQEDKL
# Procedure, shortened: as §1
# ETV3 = molecular target: T12, ETV3 (Homo sapiens, UniProt P41162-2 1-143); conditions: protein: recombinant; tags: N-terminal GST; dsDNA, one strand shown
# T12 sequence: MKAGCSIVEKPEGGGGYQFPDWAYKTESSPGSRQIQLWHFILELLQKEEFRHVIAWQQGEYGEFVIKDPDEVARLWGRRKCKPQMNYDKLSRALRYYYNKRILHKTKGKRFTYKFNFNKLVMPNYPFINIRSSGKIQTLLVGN
# Procedure, shortened: as §1
# ETV6 = ETV6 (Homo sapiens, UniProt P41212 1-452); conditions: protein: recombinant; tags: N-terminal GST; dsDNA, one strand shown
# Procedure, shortened: as §1
# Sequence of ETV1 (P50549 whole entry): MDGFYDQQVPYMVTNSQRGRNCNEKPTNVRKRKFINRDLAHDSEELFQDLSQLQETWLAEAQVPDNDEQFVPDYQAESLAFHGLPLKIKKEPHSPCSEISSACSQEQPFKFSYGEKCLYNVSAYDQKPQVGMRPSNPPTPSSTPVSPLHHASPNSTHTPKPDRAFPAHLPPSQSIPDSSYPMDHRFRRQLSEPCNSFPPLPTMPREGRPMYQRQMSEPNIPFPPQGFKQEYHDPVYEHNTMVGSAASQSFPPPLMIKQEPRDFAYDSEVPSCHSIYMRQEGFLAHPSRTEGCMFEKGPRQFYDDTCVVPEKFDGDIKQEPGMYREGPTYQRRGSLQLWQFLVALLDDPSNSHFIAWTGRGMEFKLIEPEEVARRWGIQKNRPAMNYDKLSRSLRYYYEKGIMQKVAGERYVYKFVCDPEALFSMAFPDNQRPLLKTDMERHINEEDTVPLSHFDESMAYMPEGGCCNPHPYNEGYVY
# Sequence of ETV5 (P41161 whole entry): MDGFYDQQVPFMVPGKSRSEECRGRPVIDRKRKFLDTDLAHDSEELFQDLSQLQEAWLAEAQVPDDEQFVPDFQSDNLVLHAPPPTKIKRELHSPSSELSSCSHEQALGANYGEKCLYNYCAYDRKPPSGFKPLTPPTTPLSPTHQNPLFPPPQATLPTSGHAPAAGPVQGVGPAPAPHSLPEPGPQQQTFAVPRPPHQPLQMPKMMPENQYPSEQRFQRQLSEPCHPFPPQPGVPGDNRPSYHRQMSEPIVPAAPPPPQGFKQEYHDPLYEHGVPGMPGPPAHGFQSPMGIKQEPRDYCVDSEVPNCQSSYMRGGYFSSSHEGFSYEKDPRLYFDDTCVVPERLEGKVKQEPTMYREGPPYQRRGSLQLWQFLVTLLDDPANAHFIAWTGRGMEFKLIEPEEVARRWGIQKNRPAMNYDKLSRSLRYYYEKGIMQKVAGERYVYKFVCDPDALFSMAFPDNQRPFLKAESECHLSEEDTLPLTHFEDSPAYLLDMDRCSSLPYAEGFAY
# Sequence of CRX (O43186 whole entry): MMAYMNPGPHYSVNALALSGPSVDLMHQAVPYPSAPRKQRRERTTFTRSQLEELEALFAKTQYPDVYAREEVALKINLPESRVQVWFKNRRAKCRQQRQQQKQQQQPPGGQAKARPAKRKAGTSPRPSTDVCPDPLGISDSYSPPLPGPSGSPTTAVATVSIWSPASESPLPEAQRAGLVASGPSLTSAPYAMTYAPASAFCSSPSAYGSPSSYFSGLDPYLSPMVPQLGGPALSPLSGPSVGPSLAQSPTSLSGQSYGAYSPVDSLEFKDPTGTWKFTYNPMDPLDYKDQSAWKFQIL
# Sequence of ETV6 (P41212 whole entry): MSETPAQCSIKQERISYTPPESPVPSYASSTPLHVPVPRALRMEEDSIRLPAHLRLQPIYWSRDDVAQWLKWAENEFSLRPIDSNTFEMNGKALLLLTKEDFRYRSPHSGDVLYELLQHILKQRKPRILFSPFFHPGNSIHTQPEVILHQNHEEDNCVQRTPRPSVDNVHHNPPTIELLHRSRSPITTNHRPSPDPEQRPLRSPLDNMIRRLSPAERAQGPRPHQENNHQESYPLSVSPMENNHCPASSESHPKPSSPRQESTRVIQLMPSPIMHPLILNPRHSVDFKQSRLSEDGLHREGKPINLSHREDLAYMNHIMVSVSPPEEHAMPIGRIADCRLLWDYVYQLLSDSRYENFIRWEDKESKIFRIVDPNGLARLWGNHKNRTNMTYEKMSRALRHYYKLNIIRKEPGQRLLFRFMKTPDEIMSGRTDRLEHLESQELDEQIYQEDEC
# Sequence of HSF1 (Q00613 whole entry): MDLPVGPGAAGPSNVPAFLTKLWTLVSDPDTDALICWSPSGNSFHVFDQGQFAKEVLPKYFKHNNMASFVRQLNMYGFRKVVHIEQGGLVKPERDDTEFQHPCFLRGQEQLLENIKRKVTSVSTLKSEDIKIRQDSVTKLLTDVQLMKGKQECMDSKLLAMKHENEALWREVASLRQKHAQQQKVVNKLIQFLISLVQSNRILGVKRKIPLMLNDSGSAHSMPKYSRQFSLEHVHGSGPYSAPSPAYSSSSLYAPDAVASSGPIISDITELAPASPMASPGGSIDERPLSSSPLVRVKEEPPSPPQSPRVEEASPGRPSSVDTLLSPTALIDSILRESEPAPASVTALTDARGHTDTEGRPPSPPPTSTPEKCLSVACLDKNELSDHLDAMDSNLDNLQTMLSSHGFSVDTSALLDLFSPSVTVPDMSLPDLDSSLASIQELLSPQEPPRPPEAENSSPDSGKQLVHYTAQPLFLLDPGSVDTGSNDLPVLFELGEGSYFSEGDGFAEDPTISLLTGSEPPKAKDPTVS
# Sequence of ELF4 (Q99607 whole entry): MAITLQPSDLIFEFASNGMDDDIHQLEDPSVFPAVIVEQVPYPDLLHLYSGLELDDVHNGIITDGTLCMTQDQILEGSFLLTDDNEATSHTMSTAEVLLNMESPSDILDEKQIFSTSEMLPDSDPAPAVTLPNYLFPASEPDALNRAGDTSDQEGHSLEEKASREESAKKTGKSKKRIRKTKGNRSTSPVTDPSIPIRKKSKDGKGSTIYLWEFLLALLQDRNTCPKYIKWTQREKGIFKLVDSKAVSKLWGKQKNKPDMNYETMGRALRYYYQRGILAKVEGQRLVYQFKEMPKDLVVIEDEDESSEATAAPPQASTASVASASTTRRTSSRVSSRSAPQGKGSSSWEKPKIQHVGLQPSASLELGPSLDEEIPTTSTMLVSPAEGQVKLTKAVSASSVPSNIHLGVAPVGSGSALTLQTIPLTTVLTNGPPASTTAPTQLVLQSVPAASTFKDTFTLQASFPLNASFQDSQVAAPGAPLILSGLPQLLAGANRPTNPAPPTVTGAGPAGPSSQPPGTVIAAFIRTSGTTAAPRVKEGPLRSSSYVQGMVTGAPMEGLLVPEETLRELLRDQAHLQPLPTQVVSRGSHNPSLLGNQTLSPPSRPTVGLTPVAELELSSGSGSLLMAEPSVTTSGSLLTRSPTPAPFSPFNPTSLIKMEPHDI
sequence,measurement,setting,value
ACCTTA,binding signal,FEV,"1.27 fold enrichment (6-mer frequency, TF over GST control)"
same,binding signal,ETV5,"1.23 fold enrichment (6-mer frequency, TF over GST control)"
same,binding signal,HSF1,"1.19 fold enrichment (6-mer frequency, TF over GST control)"
same,binding signal,SPIC,"1.11 fold enrichment (6-mer frequency, TF over GST control)"
same,binding signal,ELF4,"1.24 fold enrichment (6-mer frequency, TF over GST control)"
same,binding signal,ELK4,"1.32 fold enrichment (6-mer frequency, TF over GST control)"
same,binding signal,ETV2,"1.32 fold enrichment (6-mer frequency, TF over GST control)"
same,binding signal,ELF3,"1.22 fold enrichment (6-mer frequency, TF over GST control)"
same,binding signal,CRX,"1.43 fold enrichment (6-mer frequency, TF over GST control)"
same,binding signal,ETV1,"1.4 fold enrichment (6-mer frequency, TF over GST control)"
same,binding signal,ERF,"1.29 fold enrichment (6-mer frequency, TF over GST control)"
same,binding signal,ETV3L,"1.19 fold enrichment (6-mer frequency, TF over GST control)"
same,binding signal,ETS2,"1.16 fold enrichment (6-mer frequency, TF over GST control)"
same,binding signal,SPDEF,"1.3 fold enrichment (6-mer frequency, TF over GST control)"
same,binding signal,ETV7,"1.21 fold enrichment (6-mer frequency, TF over GST control)"
same,binding signal,ELF5,"1.26 fold enrichment (6-mer frequency, TF over GST control)"
same,binding signal,ETV3,"1.17 fold enrichment (6-mer frequency, TF over GST control)"
same,binding signal,ETV6,"1.21 fold enrichment (6-mer frequency, TF over GST control)"
